The results in this text go back to PubChem BioAssay (NCATS).

The target of assay [1] is Cellular tumor antigen p53 (Homo sapiens) (UniProt P04637). Briefly: Primary qHTS for small molecule compounds that upregulate eGFP-tagged delta133p53alpha (in N-terminal) cells. (AID 2060322).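 For activation: 0% = DMSO vehicle and 100% = reference activator.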 Note: nearly all actives have a fitted effect of over 75% in size. As to conditions: NCI-H358 eGFP-delta133p53alpha fluorescence, 24 h; activation: active compounds read high. An outline of the steps: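 NCI-H358 cells pre-induced 24 h with 10 ng/ml doxycycline to express N-terminal eGFP-delta133p53alpha, then dosed 24 h at 37C without doxycycline; fixed, Hoechst-stained, GFP intensity by laser scanning cytometry, normalized to DMSO (0%) and 57.5 uM 5-azacytidine (100%).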
Sequence of Cellular tumor antigen p53 (Homo sapiens) (P04637 whole entry, looked up): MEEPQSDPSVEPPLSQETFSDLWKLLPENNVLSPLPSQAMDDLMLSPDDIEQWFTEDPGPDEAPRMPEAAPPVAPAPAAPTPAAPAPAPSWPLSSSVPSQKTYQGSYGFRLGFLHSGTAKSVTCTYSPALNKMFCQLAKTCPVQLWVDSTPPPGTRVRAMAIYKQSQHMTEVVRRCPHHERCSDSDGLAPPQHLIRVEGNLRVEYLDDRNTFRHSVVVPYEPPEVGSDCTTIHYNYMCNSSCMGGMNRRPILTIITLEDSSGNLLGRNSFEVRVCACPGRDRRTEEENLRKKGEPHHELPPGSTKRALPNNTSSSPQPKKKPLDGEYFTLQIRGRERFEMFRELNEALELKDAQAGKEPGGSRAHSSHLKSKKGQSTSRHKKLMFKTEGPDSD
Background: In qHTS, concentration-response curves come from the screen itself.

A short description of assay [2]: BET inhibitor-based combinations targeting novel dependencies in MECOM-rearranged (r) AML: SET-2 cell line (AID 2202231).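 For viability: plate controls were DMSO treated cells for no effect and wells without cells for full effect.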 Note: nearly all actives have a fitted effect of over 35% in size. As to conditions: SET-2 AML cells viability, CellTiter-Glo luminescence, 48 h; viability: active compounds read low, concentration not given here. An outline of the steps: (§1)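 AML cell lines seeded at 500 cells/well, treated with 11-point dose curves for 48 h. Viability by CellTiter-Glo luminescence, normalised to DMSO and empty wells; activity expressed as AUC and per-cell-line Z-transformed AUC.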
On the technique in general: In ATP-based viability assays light output follows the ATP content of the culture.

Assay [3] in a line: BET inhibitor-based combinations targeting novel dependencies in MECOM-rearranged (r) AML: OCI-AML3 cell line (AID 2202232). Note: nearly all actives have a fitted effect of over 35% in size. The conditions noted are these: CellTiter-Glo luminescence, 48 h; Potency: OCI-AML3 viability; series mostly up to 46 µM. An outline of the steps: as §1
The nature of assay [4]: BET inhibitor-based combinations targeting novel dependencies in MECOM-rearranged (r) AML: MV-4-11 cell line (AID 2202233). Note: nearly all actives have a fitted effect of over 45% in size. As to conditions: MV-4-11 AML viability, CellTiter-Glo luminescence, 48 h; series mostly up to 46 µM. The method, boiled down: (§2)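 Cells at 500/well were exposed for 48 hr to MIPE v5.0 drugs as 11-point dose curves. Viability was read by CellTiter-Glo luminescence and normalized to DMSO and empty-well controls. Activity was expressed as AUC and per-cell-line Z-AUC.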

A short description of assay [5]: BET inhibitor-based combinations targeting novel dependencies in MECOM-rearranged (r) AML: HNT-34 cell line (AID 2202234). Note: nearly all actives have a fitted effect of over 35% in size. As to conditions: HNT-34 AML viability, CellTiter-Glo luminescence, 48 h; series mostly up to 46 µM. An outline of the steps:
as §2

Assay [6] can be described thus: BET inhibitor-based combinations targeting novel dependencies in MECOM-rearranged (r) AML: UCSD-AML1 cell line (AID 2202235). Note: nearly all actives have a fitted effect of over 40% in size. The conditions noted are these: UCSD-AML1 AML cells viability, CellTiter-Glo, 48 h; series mostly up to 46 µM. An outline of the steps:
as §2

The nature of assay [7]: BET inhibitor-based combinations targeting novel dependencies in MECOM-rearranged (r) AML: AML-191 cell line (AID 2202236; note: nearly all actives have a fitted effect of over 35% in size). As to conditions: AML-191 viability, CellTiter-Glo luminescence, 48 h; series mostly up to 46 µM. The method, boiled down:
as §1

Assay [8] is described as follows: BET inhibitor-based combinations targeting novel dependencies in MECOM-rearranged (r) AML: AML-194 cell line (AID 2202237; note: nearly all actives have a fitted effect of over 40% in size). As to conditions: AML-194 (MECOM-r AML) viability, CellTiter-Glo, 48 h; series mostly up to 46 µM. An outline of the steps:
as §1

As a reminder, the viability is a read-out of living cells in per cent, often relative to untreated cells.

Several values for one entry are separate records, joined by “and”; a condition that tells them apart may be missing. Equal entries are not always repeated. Records with an inconclusive call do not appear. A number with no mark means an inactive call. Activity calls are given as the source filed them. Calls come from the whole dose curve; as a rule, active = well fitted curve in the direction sought with a large enough effect; inconclusive = small, poorly fitted or top-dose-only effect, or another doubt; inactive = no such curve, though single readings can be large; an effect the other way counts as inactive or inconclusive. Residues, ends and D or L forms follow the SMILES beside them.
Potency is the fitted concentration of half-maximal effect.

Regarding `COC(=O)[C@H](Cc1ccccc1)NC(=O)[C@@H](N)CC(=O)O` (H-Asp-Phe-OMe), the activation in assay [1] was -35.6% and -14.3%. In addition, in assay [2], the viability was 112%. Moreover, the Potency entry in assay [3], in assay [4], in assay [5], in assay [6], in assay [7] and in assay [8] was “inactive” in each case.

Regarding `C=C(C)[C@@H]1CC[C@]2(C(=O)O)CC[C@]3(C)[C@H](CC[C@@H]4[C@@]5(C)CC[C@H](O)C(C)(C)[C@@H]5CC[C@]43C)[C@@H]12`, the activation in assay [1] was 7.46%. Further, the viability in assay [2] was 115%. Also, the Potency result in assay [3], in assay [4], in assay [5], in assay [6], in assay [7] and in assay [8] was “inactive” each time.

On to `Cc1ccccc1N1C(=O)c2cc(S(N)(=O)=O)c(Cl)cc2NC1C` (stereo unspecified), for which the activation in assay [1] was -15.9% and -14.5%. The viability in assay [2] was 115%. The Potency result in assay [3], in assay [4], in assay [5], in assay [6], in assay [7] and in assay [8] was “inactive” throughout.

As to `CC(C)C[C@H](NC(=O)CNC(=O)c1cc(Cl)ccc1Cl)B(O)O`, the Potency was 17.2 µM (active) in assay [1]; 0.105 µM (active) in assay [2]; 0.118 µM (active) in assay [3]; 0.148 µM (active) in assay [4]; 0.132 µM (active) in assay [5]; 0.166 µM (active) in assay [6]. The Potency in assay [7] was 0.166 µM (active); in assay [8], 332 nM (active).

As for `CCN1CCN(C(=O)N[C@@H](C(=O)N[C@@H]2C(=O)N3C(C(=O)O)=C(CSc4nnnn4C)CS[C@H]23)c2ccc(O)cc2)C(=O)C1=O`, the activation in assay [1] was -7.34%. Besides, in assay [2], the viability is 99.4%. Also, the Potency entry in assay [3], in assay [4], in assay [5], in assay [6], in assay [7] and in assay [8] was “inactive” in each case.

Turning to `CN(C)c1ccc2nc3ccc(=[N+](C)C)cc-3sc2c1`, the Potency was 17.4 µM (active) in assay [1]; 5.9 µM (active) in assay [2]; 5.25 µM (active) in assay [3]; 2.63 µM (active) in assay [4]; 7.42 µM (active) in assay [5]; 9.34 µM (active) in assay [6]. For the same molecule, the Potency in assay [7] is 2.95 µM (active); in assay [8], 4680 nM (active).

Consider `Cc1cc(=O)oc2cc(O)ccc12`, for which, in assay [1], the activation is -17.5% and -1.39%. For the same molecule, in assay [2], the viability is 111%. Moreover, the Potency entry in assay [3], in assay [4], in assay [5], in assay [6], in assay [7] and in assay [8] was “inactive” in each case.

For the molecule `CN(CC(=O)N(Cc1ccc(C2CCCCC2)cc1)c1ccc(C(=O)O)c(O)c1)S(=O)(=O)c1c(F)c(F)c(F)c(F)c1F`, in assay [1], the activation was 37.6%. The viability in assay [2] is 114%. Besides, the Potency in assay [3] is 9.34 µM (active); in assay [4] it was 6.61 µM (active); in assay [5], 6.61 µM (active); in assay [7], 26.3 µM (active). For the same molecule, the Potency entry in assay [6] and in assay [8] was “inactive” in each case.

In the case of `CC1Cc2ccccc2N1NC(=O)c1ccc(Cl)c(S(N)(=O)=O)c1` (stereo unspecified), the activation in assay [1] was -9.21% and -1.28%. In addition, the viability in assay [2] was 112%. For the same molecule, the Potency result in assay [3], in assay [4], in assay [5], in assay [6], in assay [7] and in assay [8] was “inactive” throughout.

As for `COC1CCC(N(C(=O)C2CCC(C)CC2)c2cc(C3=CCCCC3)sc2C(=O)O)CC1` (stereo unspecified), the activation in assay [1] is -11.2%. In assay [2], the viability was 113%. Moreover, the Potency entry in assay [3], in assay [4], in assay [5], in assay [6], in assay [7] and in assay [8] was “inactive” throughout.

For the molecule `Nc1ccc(S(N)(=O)=O)cc1`, the activation in assay [1] was -29.9% and 4.8%. For the same molecule, the viability in assay [2] was 93.8%. The Potency entry in assay [3], in assay [4], in assay [5], in assay [6], in assay [7] and in assay [8] was “inactive” in each case.

Take `O=C(CN1C(=O)C2(CCCC2)NC[C@H]1c1cc(F)cc(F)c1)Nc1ccc2c(c1)C[C@@]1(C2)C(=O)Nc2ncccc21`: the activation in assay [1] is 22.6%. In assay [2], the viability is 98.8%. Besides, the Potency entry in assay [3], in assay [4], in assay [5], in assay [6], in assay [7] and in assay [8] was “inactive” throughout.

On to `CC(C)(CO)[C@@H](O)C(=O)NCCC(=O)O`, for which the activation in assay [1] is -14.4%. The viability in assay [2] was 117%. Further, the Potency entry in assay [3], in assay [4], in assay [5], in assay [6], in assay [7] and in assay [8] was “inactive” throughout.

Consider `O=C(O)C(=O)Nc1cccc(-c2nn[nH]n2)c1`, for which, in assay [1], the activation is -3.95%. Moreover, the viability in assay [2] is 121%. Also, the Potency result in assay [3], in assay [4], in assay [5], in assay [6], in assay [7] and in assay [8] was “inactive” in each case.

Turning to `O=c1ccn([C@@H]2O[C@H](CO)[C@H](O)[C@@H]2F)c(=O)[nH]1`, in assay [1], the activation was -22.6%. In assay [2], the viability was 107%. Besides, the Potency entry in assay [3], in assay [4], in assay [5], in assay [6], in assay [7] and in assay [8] was “inactive” each time.

As for `CC(=O)[C@H]1CC[C@H]2[C@@H]3CC=C4C[C@@H](O)CC[C@]4(C)[C@H]3CC[C@]12C`, the activation in assay [1] is -3.95% and -16.2%. The viability in assay [2] is 112%. The Potency entry in assay [3], in assay [4], in assay [5], in assay [6], in assay [7] and in assay [8] was “inactive” each time.

Take `CCOC(=O)[C@H](CCc1ccccc1)N[C@@H](C)C(=O)N1[C@H](C(=O)O)C[C@@H]2CCC[C@@H]21`: in assay [1], the activation was 5.08%. In assay [2], the viability is 108%. Further, the Potency result in assay [3], in assay [4], in assay [5], in assay [6], in assay [7] and in assay [8] was “inactive” each time.
